Data from PubChem BioAssay (Tox21).
Records with an inconclusive call do not appear. Activity calls are given as the source filed them. Unless noted, the call rests on the fitted dose curve.

Key:
[1] = Nuclear factor erythroid 2-related factor 2/antioxidant responsive element (Nrf2/ARE) small molecule agonists: qHTS cell viability counter screen in human keratinocytes (AID 1919968; active means well fitted curve in the direction sought with a large enough effect in the repeat runs; an effect the other way counts as inactive or inconclusive; further: nearly all actives have a fitted effect of over 55% in size); conditions: KeratinoSens HaCaT ARE cells viability, CellTiter-Fluor, 24 h; series mostly up to 92.4 µM
Summary of the method: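 Parallel cytotoxicity read: KeratinoSens HaCaT cells, compound treatment 23 h, viability by CellTiter-Fluor fluorescence 1 h post-reagent.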

[2] = molecular target: Gonadotropin-releasing hormone receptor (Homo sapiens) (UniProt P30968); experiment: Human gonadotropin-releasing hormone receptor (GnRHR) small molecule agonists, calcium flux assay in GnRHR-HEK293 cells (AID 1920063); conditions: calcium flux fluorescence, agonist mode; series mostly up to 57.6 µM; further: nearly all actives have a fitted effect of over 35% in size
Summary of the method: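 Calcium flux, agonist mode, human GnRHR stably integrated in HEK293; dye 1 h at 37 C before compound; Ex/Em=480/540 kinetic read, 3 min; 15 concentrations, triplicate.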

[3] = molecular target: KiSS-1 receptor (Homo sapiens) (UniProt Q969F8); experiment: Human kisspeptin (KISS1R) small molecule agonists, calcium flux assay in KISS1R-HEK293 cells (AID 1920064; active means well fitted curve in the direction sought with a large enough effect in the repeat runs; an effect the other way counts as inactive or inconclusive); conditions: KISS1R-HEK293, calcium flux fluorescence, agonist; series mostly up to 76.8 µM
Summary of the method: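 Triplicate 15-concentration series were applied to dye-loaded human KISS1R HEK293 cells, and agonist-evoked calcium fluorescence was captured for 3 min.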

[4] = G protein-coupled receptor (GPCR) small molecule agonists, calcium flux assay: HEK293 wild type cell line counter screen (AID 1920065); conditions: HEK293 WT calcium flux, fluorescence, agonist mode; series mostly up to 57.6 µM
Summary of the method: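 Non-specific calcium responders were flagged by adding DMSO-dissolved compounds to dye-loaded cells and reading 480/540 nm fluorescence each second for 3 min; ATP served as positive control.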

[5] = p53 small molecule agonists, cell-based qHTS assay with human liver microsomes (AID 1963577); conditions: HCT-116 p53RE-bla with human liver microsomes, ratio, 16 h; series mostly up to 66 µM;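 further: p53 response element beta-lactamase reporter cells with liver microsomes plus NADPH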
Summary of the method: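 Metabolically competent format: test substances, human liver microsomes and NADPH (both 0.5 mg/mL final) incubated with p53RE-bla cells 16 h at 37 C. Beta-lactamase reporter signal then quantified by fluorescence.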

[6] = p53 small molecule agonists, cell-based qHTS assay with rat liver microsomes (AID 1963578); conditions: HCT-116 p53RE-bla, beta-lactamase ratio, 16 h; series mostly up to 66 µM
Summary of the method: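 Each plate received p53RE-bla cells, then compound, then rat liver microsomes and NADPH (both 0.5 mg/mL final). Plates were held 16 h at 37 C, and beta-lactamase activity was detected with LiveBLAzer over 2 h.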

[7] = p53 small molecule agonists, cell-based qHTS assay with human liver microsomes: qHTS cell viability counter screen (AID 1963579); conditions: p53RE-bla HCT-116 viability, ATP luminescence, 16 h, HLM; series mostly up to 66 µM; further: nearly all actives have a fitted effect of over 45% in size
Summary of the method: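 Tox21 library compounds, delivered from DMSO stocks, were tested on p53RE-bla cells together with 0.5 mg/mL human liver microsomes and 0.5 mg/mL NADPH (final) over 16 h at 37 C; CellTiter-Glo luminescence served as the cytotoxicity measure.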

[8] = p53 small molecule agonists, cell-based qHTS assay: qHTS cell viability counter screen (AID 1963581); conditions: p53RE-bla HCT-116 viability, ATP luminescence, 16 h; series mostly up to 66 µM; further: nearly all actives have a fitted effect of over 45% in size
Summary of the method: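 Multiplexed with the reporter read, a CellTiter-Glo step (30 min, room temperature) gauges ATP-based viability of HCT-116 p53RE-bla cells after 16 h compound incubation at 37 C.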

[9] = p53 small molecule agonists, cell-based qHTS assay (AID 1963582; active means well fitted activation curve with a large enough effect in the signal ratio in the repeat runs, not every such curve was filed as active; the % refers to the signal ratio); conditions: HCT-116 p53RE-bla reporter, beta-lactamase FRET ratio, 16 h; series mostly up to 66 µM
Summary of the method: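 Beta-lactamase reporter cells (p53RE-bla) treated with compounds for 16 h at 37 C; FRET substrate, 2 h, room temperature; fluorescence intensity.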

[10] = molecular target: 5-hydroxytryptamine receptor 2A (Homo sapiens) (UniProt P28223); experiment: 5-hydroxytryptamine receptor 2A (HTR2A) small molecule antagonists, cell-based qHTS assay (AID 1963586); conditions: HTR2A-CHO cells, DOI-induced calcium flux, fluorescence; series mostly up to 61.5 µM; further: nearly all actives have a fitted effect of over 45% in size
Summary of the method: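 CHO cells stably expressing human HTR2A were plated for 18 h at 37 C, then loaded with calcium dye for 1 h. Compounds were preincubated 5 min at room temperature before DOI (4 nM solution) was added. Kinetic fluorescence was read for 3 min.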

[11] = molecular target: 5-hydroxytryptamine receptor 2A (Homo sapiens) (UniProt P28223); experiment: 5-hydroxytryptamine receptor 2A (HTR2A) small molecule agonists, cell-based qHTS assay (AID 1963587); conditions: HTR2A-CHO cells, calcium flux fluorescence, agonist mode; series mostly up to 76.8 µM; further: nearly all actives have a fitted effect of over 30% in size
Summary of the method: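 CHO cells stably expressing human HTR2A, plated 18 h, loaded with calcium dye 1 h at 37 C. Agonist mode: compounds added and intracellular calcium fluorescence recorded kinetically for 2 min at 1 sec intervals.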

[12] = molecular target: Muscarinic acetylcholine receptor M1 (Homo sapiens) (UniProt P11229); experiment: Cholinergic receptor muscarinic 1 (CHRM1) small molecule agonists, cell-based qHTS assay (AID 1963589); conditions: CHRM1-CHO cells, agonist mode, calcium flux fluorescence; series mostly up to 76.8 µM; further: nearly all actives have a fitted effect of over 35% in size
Summary of the method: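 qHTS, 15-point titration, 3 independent runs: compounds pin-transferred onto dye-loaded CHRM1-CHO cells (human M1), calcium fluorescence followed every second to detect agonism.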

[13] = cAMP Responsive Elements (CRE) small molecule agonists, cell-based qHTS assay (AID 1963590); conditions: CRE-bla HEK293T, beta-lactamase FRET ratio, 3 h; series mostly up to 92.4 µM
Summary of the method: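 Quantitative HTS for CRE agonists: HEK 293T CRE-bla cells, overnight plating, 3 h compound incubation at 37 C/5% CO2, then 2 h room-temperature LiveBLAzer B/G FRET substrate loading.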

[14] = cAMP Responsive Elements (CRE) small molecule antagonists, cell-based qHTS assay (AID 1963591; active means well fitted inhibition curve with a large enough effect in the signal ratio in the repeat runs, not every such curve was filed as active; the % refers to the signal ratio); conditions: CRE-bla HEK293T, beta-lactamase FRET ratio; series mostly up to 92.4 µM
Summary of the method: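 Fluorescence intensity from cleaved LiveBLAzer B/G substrate (2 h, room temperature) quantified CRE-bla activity in HEK 293T cells exposed 3 h to compound with 0.25 uM final NKH477.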

[15] = molecular target: Beta-2 adrenergic receptor (Homo sapiens) (UniProt P07550); experiment: Adrenergic beta2 receptor (ADRB2) small molecule antagonists, cell-based qHTS assay (AID 1963592); conditions: CHO-ADRB2 cells, isoproterenol-stimulated cAMP HTRF ratio, 0.5 h; series mostly up to 92.4 µM; further: nearly all actives have a fitted effect of over 50% in size
Summary of the method: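 Assay format: CHO-ADRB2 cells, 18-20hr seeding at 37C/5% CO2, then compound plus 1nM isoproterenol agonist mix for 0.5hr RT. Homogeneous time-resolved fluorescence cAMP detection after 1hr, expressed as 665/615 nm ratio.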

[16] = molecular target: Beta-2 adrenergic receptor (Homo sapiens) (UniProt P07550); experiment: Adrenergic beta2 receptor (ADRB2) small molecule agonists, cell-based qHTS assay (AID 1963593); conditions: CHO-ADRB2 cells, cAMP HTRF, 30 min; series mostly up to 92.4 µM;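 further: CHO cells stably overexpressing human ADRB2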
Summary of the method: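 CHO cells stably over-expressing ADRB2 were plated overnight at 37C, then dosed with compounds plus a stimulation mix containing 100uM IBMX and 25uM Ro-20-1724 for 0.5hr at room temperature. cAMP was measured by HTRF competition, 1hr.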

[17] = molecular target: D(2) dopamine receptor (Homo sapiens) (UniProt P14416); experiment: Dopamine D2 receptor (DRD2) small molecule agonists, cell-based qHTS assay (AID 1963594); conditions: HEK293-DRD2 cAMP HTRF, agonist mode, 30 min; series mostly up to 92.4 µM; further: nearly all actives have a fitted effect of over 35% in size
Summary of the method: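 HEK293 cells stably expressing human DRD2, pre-treated with PDE inhibitor Ro20-1724 (0.1 mM final) and compound 10 min at room temperature, then stimulated with NKH477 (200nM […]) for 30 min. cAMP read by HTRF (665/620 nm).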

[18] = p53 small molecule agonists, cell-based qHTS assay with rat liver microsomes: qHTS cell viability counter screen (AID 1963580); conditions: p53RE-bla HCT-116 + rat microsomes, ATP viability, 16 h; series mostly up to 66 µM; further: nearly all actives have a fitted effect of over 45% in size
Summary of the method: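 After the beta-lactamase ratio was read, CellTiter-Glo was added to the same wells and luminescence measured at 30 min; cells had been treated 16 h at 37 C with compounds, rat liver microsomes and NADPH (0.5 mg/mL final each).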

[19] = molecular target: D(2) dopamine receptor (Homo sapiens) (UniProt P14416); experiment: Dopamine D2 receptor (DRD2) small molecule antagonists, cell-based qHTS assay (AID 1963595; active means well fitted inhibition curve with a large enough effect in the signal ratio in the repeat runs, with a control signal flat; the % refers to the signal ratio); conditions: HEK293-DRD2 cAMP HTRF antagonist mode; series mostly up to 92.4 µM
Summary of the method: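 Human DRD2 antagonist qHTS measuring cAMP by HTRF. The cells are exposed to compound for 10 min, then to NKH477 (200 nM) and quinpirole (12 nM) for 30 min at RT, with Ro20-1724 (0.1 mM) present throughout.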

[20] = molecular target: Muscarinic acetylcholine receptor M1 (Homo sapiens) (UniProt P11229); experiment: Cholinergic receptor muscarinic 1 (CHRM1) small molecule antagonists, cell-based qHTS assay (AID 1963588); conditions: CHRM1-CHO antagonist mode, calcium flux fluorescence; series mostly up to 61.5 µM; further: nearly all actives have a fitted effect of over 40% in size
Summary of the method: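 Compounds were tested at 15 concentrations in three independent runs. Dye-loaded CHRM1-CHO cells were exposed 5 min at room temperature before stimulation by acetylcholine added at 50nM. Intracellular calcium was read kinetically on FDSS for 3 min.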

Measured: Potency

Sequence of 5-hydroxytryptamine receptor 2A (Homo sapiens) (P28223 whole entry, looked up): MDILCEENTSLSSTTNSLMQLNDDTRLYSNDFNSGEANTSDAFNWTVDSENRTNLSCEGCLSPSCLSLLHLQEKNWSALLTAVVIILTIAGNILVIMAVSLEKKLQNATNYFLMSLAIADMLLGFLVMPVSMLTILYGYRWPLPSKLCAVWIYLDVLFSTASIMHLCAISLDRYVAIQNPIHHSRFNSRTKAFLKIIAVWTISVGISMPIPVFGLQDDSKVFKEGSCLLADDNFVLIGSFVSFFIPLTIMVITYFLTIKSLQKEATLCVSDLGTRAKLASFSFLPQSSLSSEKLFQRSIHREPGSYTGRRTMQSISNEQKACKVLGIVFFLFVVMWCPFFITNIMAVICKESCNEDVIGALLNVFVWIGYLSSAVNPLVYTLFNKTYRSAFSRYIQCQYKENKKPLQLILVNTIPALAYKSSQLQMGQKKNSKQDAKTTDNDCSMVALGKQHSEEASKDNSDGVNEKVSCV
Sequence of Muscarinic acetylcholine receptor M1 (Homo sapiens) (P11229 whole entry, looked up): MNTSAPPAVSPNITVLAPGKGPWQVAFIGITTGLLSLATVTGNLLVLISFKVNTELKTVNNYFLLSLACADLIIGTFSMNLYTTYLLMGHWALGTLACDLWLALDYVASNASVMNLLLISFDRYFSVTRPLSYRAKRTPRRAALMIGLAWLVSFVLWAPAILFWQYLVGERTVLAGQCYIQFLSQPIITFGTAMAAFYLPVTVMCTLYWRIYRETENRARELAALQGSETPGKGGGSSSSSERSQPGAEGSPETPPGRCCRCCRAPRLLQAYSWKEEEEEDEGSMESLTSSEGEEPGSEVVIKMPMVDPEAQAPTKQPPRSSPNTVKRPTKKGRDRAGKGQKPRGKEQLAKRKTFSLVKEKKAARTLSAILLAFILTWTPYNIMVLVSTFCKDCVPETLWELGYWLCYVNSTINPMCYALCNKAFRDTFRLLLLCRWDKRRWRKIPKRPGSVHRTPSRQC
Sequence of KiSS-1 receptor (Homo sapiens) (Q969F8 whole entry, looked up): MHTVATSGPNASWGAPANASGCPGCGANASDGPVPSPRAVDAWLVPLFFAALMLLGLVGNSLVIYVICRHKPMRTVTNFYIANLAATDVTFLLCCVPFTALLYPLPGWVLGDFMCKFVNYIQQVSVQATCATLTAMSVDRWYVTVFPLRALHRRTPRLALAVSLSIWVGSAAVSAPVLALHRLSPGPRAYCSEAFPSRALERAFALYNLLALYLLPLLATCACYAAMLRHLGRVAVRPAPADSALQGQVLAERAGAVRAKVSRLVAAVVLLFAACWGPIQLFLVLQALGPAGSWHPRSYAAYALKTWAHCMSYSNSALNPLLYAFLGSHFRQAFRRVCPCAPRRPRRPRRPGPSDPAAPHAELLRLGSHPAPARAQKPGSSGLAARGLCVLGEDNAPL
Sequence of Gonadotropin-releasing hormone receptor (Homo sapiens) (P30968 whole entry, looked up): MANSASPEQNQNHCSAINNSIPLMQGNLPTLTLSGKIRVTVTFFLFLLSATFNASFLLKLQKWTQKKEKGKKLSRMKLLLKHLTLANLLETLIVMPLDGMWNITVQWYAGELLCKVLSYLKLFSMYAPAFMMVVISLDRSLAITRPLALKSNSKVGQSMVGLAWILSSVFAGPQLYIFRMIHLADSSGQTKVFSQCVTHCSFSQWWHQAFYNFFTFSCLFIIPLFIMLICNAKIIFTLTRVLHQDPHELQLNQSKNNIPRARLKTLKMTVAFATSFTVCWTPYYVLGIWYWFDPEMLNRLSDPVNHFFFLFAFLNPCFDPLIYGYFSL
Sequence of D(2) dopamine receptor (Homo sapiens) (P14416 whole entry, looked up): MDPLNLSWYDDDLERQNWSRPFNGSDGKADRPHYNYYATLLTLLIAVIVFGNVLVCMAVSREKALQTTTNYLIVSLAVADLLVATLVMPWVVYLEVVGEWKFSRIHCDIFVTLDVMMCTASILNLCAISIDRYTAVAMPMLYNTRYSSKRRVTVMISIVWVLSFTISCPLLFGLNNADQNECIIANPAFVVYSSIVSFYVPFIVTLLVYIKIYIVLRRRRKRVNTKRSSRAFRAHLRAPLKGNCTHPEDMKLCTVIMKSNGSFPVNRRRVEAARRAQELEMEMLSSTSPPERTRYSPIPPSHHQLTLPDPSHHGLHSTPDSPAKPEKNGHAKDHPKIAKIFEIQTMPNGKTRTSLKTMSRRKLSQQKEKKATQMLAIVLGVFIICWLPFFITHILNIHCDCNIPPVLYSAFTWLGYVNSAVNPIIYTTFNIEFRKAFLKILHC
Sequence of Beta-2 adrenergic receptor (Homo sapiens) (P07550 whole entry, looked up): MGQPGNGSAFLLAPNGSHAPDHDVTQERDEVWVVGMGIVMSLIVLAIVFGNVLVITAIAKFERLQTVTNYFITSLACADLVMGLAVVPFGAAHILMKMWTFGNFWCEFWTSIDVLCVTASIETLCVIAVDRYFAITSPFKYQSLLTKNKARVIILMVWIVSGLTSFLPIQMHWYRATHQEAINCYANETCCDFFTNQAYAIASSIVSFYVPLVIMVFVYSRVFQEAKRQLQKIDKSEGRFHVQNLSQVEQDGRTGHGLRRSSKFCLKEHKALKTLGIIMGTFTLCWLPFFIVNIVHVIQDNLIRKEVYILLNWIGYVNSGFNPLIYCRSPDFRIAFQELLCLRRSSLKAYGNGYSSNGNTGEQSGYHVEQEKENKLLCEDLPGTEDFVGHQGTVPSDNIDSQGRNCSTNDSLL

CC(CCl)OP(=O)(OC(C)CCl)OC(C)CCl (stereo not drawn)
not listed: [18] | [19] | [20]
inactive: all other assays above

CCO[Si](CCCN)(OCC)OCC
not listed: [20]
inactive: all other assays above

COCC(C)O (stereo not drawn)
not listed: [11]
inactive: all other assays above

Cc1cc(C(C)(C)C)c(O)c(C(C)(C)C)c1
not listed: [18]
inactive: all other assays above

O=C1O[C@H](CO)[C@@H](O)[C@H](O)[C@H]1O
inactive: all assays above

Cc1cc(C)c(C)cc1C
not listed: [11] | [19]
inactive: all other assays above

COC(C)COC(C)COC(C)CO (stereo not drawn)
not listed: [13]
inactive: all other assays above

Cc1cc(=O)[nH]c(C(C)C)n1
not listed: [10]
inactive: all other assays above

Clc1ccc(Cl)c(Cl)c1Cl
not listed: [16]
inactive: all other assays above

NC(=O)N/N=C/c1ccc([N+](=O)[O-])o1
not listed: [15] | [18]
inactive: all other assays above

Cc1ccc2ncccc2c1
not listed: [14]
inactive: all other assays above

c1ccc(Nc2ccccc2)cc1
not listed: [12] | [13] | [14] | [16] | [18]
inactive: all other assays above

COc1ccc(C(=O)c2ccccc2O)c(O)c1
not listed: [11] | [16]
inactive: all other assays above

O=C1O[C@H]([C@@H](O)CO)C(O)=C1O
not listed: [9] | [10] | [11] | [12] | [20]
inactive: all other assays above

Cc1cccc(C(=O)O)c1
not listed: [2] | [4] | [12]
inactive: all other assays above

CCCCOCCOCCOC(C)=O
not listed: [3]
inactive: all other assays above

C/C=C/C=C/C(=O)O
not listed: [4] | [5] | [6] | [9] | [16]
inactive: all other assays above

COCCCN
not listed: [2] | [7] | [14]
inactive: all other assays above

CCOC(=O)C1OC1c1ccccc1 (stereo not drawn)
not listed: [3] | [9] | [13] | [14]
inactive: all other assays above

C=C1C2CCC(C2)C1(C)C (stereo not drawn)
not listed: [5] | [13] | [16] | [17]
inactive: all other assays above

NC(=O)c1cnccn1
not listed: [2] | [9] | [10] | [11] | [12] | [16] | [20]
inactive: all other assays above

CNNCc1ccc(C(=O)NC(C)C)cc1
not listed: [2] | [10] | [11] | [12] | [20]
inactive: all other assays above

NC(N)=O
not listed: [5] | [6] | [9] | [16]
inactive: all other assays above

Nc1ccc(S(N)(=O)=O)cc1
inactive: [1] | [2] | [3] | [4] | [8] | [13] | [14] | [15] | [17] | [19]

CC(=O)c1ccccc1
not listed: [6] | [16]
inactive: all other assays above

Cc1cc(CC(=O)O)n(C)c1C(=O)c1ccc(Cl)cc1
not listed: [2] | [13] | [14]
inactive: all other assays above
